Assay outcomes deposited in PubChem BioAssay by Sanford-Burnham Center for Chemical Genomics.
H9c2 TAG inh – reduces triacylglycerol accumulation in H9c2 cells | 230,000 tested, 0.66% active | inhibition, % at 12.5 µM | AID 651582 | Nile Red lipid (TAG) fluorescence; cells loaded with 200 µM oleic acid;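 active = pattern-corrected inhibition of lipid staining of at least 50% with the nuclear-stain viability signal not falling by more than 50%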;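 note: 0% = DMSO wells and 100% = triacsin C control wells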
hiPSC survival – hiPSC single-cell survival enhancement | survival enhancement, % at 20 µM | ATPlite luminescence; 100% = ROCK inhibitor wells, 0% = DMSO | AID 602274 | 360,000 tested, 0.044% active; in the data active = survival enhancement above about 18%;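 note: cells exposed to compounds for 16 hours before the ATP read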
beta cell repl – induces beta-cell replication in MIN6 cells | MIN6 cells proliferation, ATPlite luminescence, 48 h; cells starved in 0.2% serum; 100% = growth in 10% serum | proliferation, % at 10 µM | 330,000 tested, 0.29% active;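 active = compounds whose signal lies at least 3.5 SD above the mean of all wells on their plate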;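 note: 0% = DMSO-treated cells in low-serum medium and 100% = 10% serum control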
H9c2 TAG conf – confirmation of triacylglycerol accumulation inhibitors. AID 651629. H9c2 lipid accumulation, Nile Red fluorescence; cells loaded with 200 µM oleic acid. inhibition, % at 12.5 µM. shares compounds with H9c2 TAG inh. 990 tested, 71% active;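 active = mean inhibition across replicates of 40% or more; inactive = mean inhibition below 40%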;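 note: plate controls were DMSO only wells for no effect and Triacsin C treated wells for full effect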
* = called active by the depositor. Hits are enriched below; roughly 0.71% of the tested compounds scored in any of these assays.

For CCCCC(=NCCc1c(C)[nH]c2ccc(OC)cc12)C1=C(O)CC(c2ccccc2)CC1=O (stereo unspecified) the results were H9c2 TAG inh 61.2*, hiPSC survival -0.1, beta cell repl -6.3 and H9c2 TAG conf 65.7*.
For C=CCOc1ccc(-c2nc3c(c(=O)[nH]c(=O)n3CCCC)n2C)cc1Br the results were hiPSC survival 1.7 and beta cell repl 0.2.
Screening CCN(CC)CCCN(C(=O)c1cccs1)c1nc(-c2ccc(OC)cc2)cs1 returned H9c2 TAG inh 55.4*, hiPSC survival -2.9, beta cell repl -5.2 and H9c2 TAG conf 46.6*.
Screening c1ccc(-c2csc(NC3=NCCCCC3)n2)cc1 returned H9c2 TAG inh -10.0, hiPSC survival -1.7 and beta cell repl -3.2.
`CCOC(=O)C1=CC[C@@H](c2ccccc2)N(S(=O)(=O)c2ccc(C)cc2)[C@H]1C=C(C)C` gave hiPSC survival 1.1.
For CC1(C(=O)NS(=O)(=O)c2ccccc2OC(F)(F)F)CCN1C(=O)c1ccco1 (stereo unspecified) the results were H9c2 TAG inh 4.4 and hiPSC survival 0.1.
Screening COc1ccc(-c2ccc3c(c2)O[C@H](CN(C)C(=O)Nc2ccccc2F)[C@@H](C)CN([C@H](C)CO)S3(=O)=O)cc1 returned H9c2 TAG inh 43.6 and hiPSC survival -2.3.
`CSc1nc(N(C)NC(=O)c2ccccc2)c2ccccc2n1` gave H9c2 TAG inh 57.0*, hiPSC survival 2.8, beta cell repl -2.8 and H9c2 TAG conf 61.5*.
For CCCCCCN(C(=O)CCCCCN1C(=O)NC(c2ccc([N+](=O)[O-])cc2)C(C(=O)OCc2ccccc2)=C1C)C(C(=O)NCCCC)C1CCCCC1 (stereo unspecified) the results were H9c2 TAG inh 65.9*, hiPSC survival -2.3 and H9c2 TAG conf 55.9*.
COc1ccc(Nc2c(C3CC3)nc3nc(C)cc(C)n23)cc1 was read as hiPSC survival 0.1.
Screening O=C(CSc1nc(Nc2ccccc2)nc(N2CCOCC2)n1)N1CCc2ccccc21 returned hiPSC survival 3.8 and beta cell repl -1.9.
For CC(C)NC(=O)c1cc(C2CCCCN2S(=O)(=O)c2cccc3cccnc23)on1 (stereo unspecified) the results were H9c2 TAG inh 17.4 and hiPSC survival 3.3.
For Cc1ccc(S(=O)(=O)N2C[C@H]3C(=O)C[C@@H](c4ccccc4)N(S(=O)(=O)c4ccccc4[N+](=O)[O-])[C@H]3C[C@H]2c2ccccc2)cc1 the results were hiPSC survival -1.0.
CCC(=O)NC(Nc1sc2c(c1C(=O)OC)CCCC2)(C(F)(F)F)C(F)(F)F was read as H9c2 TAG inh 51.3*, hiPSC survival -1.2, beta cell repl -3.4 and H9c2 TAG conf 25.9.
For COCCN1C(=O)c2ccccc2C(C(=O)Nc2ccc3c(c2)OCCO3)C1c1ccc(F)cc1 (stereo unspecified) the results were H9c2 TAG inh 57.2*, hiPSC survival -2.0, beta cell repl -0.4 and H9c2 TAG conf 28.4.
Screening COC(=O)C(Sc1ccc(Cl)cc1)C1SC(=S)N(Cc2ccccc2)C1=O (stereo unspecified) returned H9c2 TAG inh -9.5 and hiPSC survival -2.4.
For CC(C)[C@@H]1CC[C@@H](C)C[C@H]1O the results were H9c2 TAG inh 2.1 and hiPSC survival 4.7.
Screening Cc1cccc(C)c1C(O)c1ncc(-c2ccc(F)cc2)[nH]1 (stereo unspecified) returned H9c2 TAG inh -6.0 and hiPSC survival 4.1.
COc1ccc(CN2C(=O)C(CC(=O)NC3CCCC3)CC(C(=O)N3CCOCC3)=C2C)cc1 (stereo unspecified) was read as hiPSC survival 4.6.
`O=C(NCC1CCCO1)c1ccc(Cl)c(S(=O)(=O)N2CCOCC2)c1` (stereo unspecified) gave hiPSC survival 0.5 and beta cell repl -2.5.
For CCOC(=O)NN=C1c2ccccc2-c2ccccc21 the results were H9c2 TAG inh -0.2, hiPSC survival 0.0 and beta cell repl 0.2.
O=C1/C(=C/c2cccc([N+](=O)[O-])c2)CCc2ccccc21 was read as hiPSC survival -1.5 and beta cell repl -4.7.
`CC1=C(C(=O)Nc2ccccc2)C(c2ccncc2)C(C#N)=C(SCC(=O)NC(C)C)N1` (stereo unspecified) gave H9c2 TAG inh -5.1, hiPSC survival -0.4 and beta cell repl -0.5.
CCOc1ccc(OCC)c(NC(=O)CN(c2ccc(C)cc2)S(=O)(=O)c2c(C)noc2C)c1 was read as H9c2 TAG inh 52.8*, hiPSC survival -0.4, beta cell repl 0.0 and H9c2 TAG conf 46.4*.
N#CC1=C(N)Oc2cc(Nc3ccccc3)ccc2C1c1ccncc1 (stereo unspecified) was read as H9c2 TAG inh 57.0*, hiPSC survival 10.9, beta cell repl -3.2 and H9c2 TAG conf 83.3*.
`CC1(C(=O)NCc2ccco2)Cc2c(-c3cccc(C(N)=O)c3)ccnc2O1` (stereo unspecified) gave H9c2 TAG inh 35.5 and hiPSC survival -0.2.
For CC(C)(C)NC(=O)C(c1ccc(F)cc1)N(Cc1ccco1)C(=O)c1csnn1 (stereo unspecified) the results were H9c2 TAG inh 8.5, hiPSC survival -3.5 and beta cell repl -2.2.
COc1cc(CCCN2CCNC[C@@H]2c2ccccc2)cc(OC)c1OC was read as H9c2 TAG inh 85.5*, hiPSC survival -1.6, beta cell repl -2.1 and H9c2 TAG conf 6.4.
Screening COc1ccc(NC(=O)C[C@H]2C(=O)N(Cc3ccccc3)C[C@@H]2C)cc1 returned H9c2 TAG inh 11.2 and hiPSC survival 0.7.
Screening COc1cc(OC)nc(Nc2nc(C(N)Cc3ccc(Cl)cc3)cs2)n1 (stereo unspecified) returned H9c2 TAG inh 58.0*, hiPSC survival -3.2 and H9c2 TAG conf 45.6*.
CSc1ccc(/C=C/C(=O)c2ccc(NC(=O)C(C)C)cc2)cc1 was read as H9c2 TAG inh 6.1, hiPSC survival -4.0 and beta cell repl -6.0.
Screening COC(=O)c1c(NC(NC(=O)c2ccccc2)(C(F)(F)F)C(F)(F)F)sc2c1CCN(C)C2 returned hiPSC survival -0.2 and beta cell repl 0.0.
CN(C(=O)c1cccc(NC(=O)Cc2ccc(NC(=O)C3CCN(C(=O)C4CCCC4)CC3)cc2)c1)C1CCCC1 was read as H9c2 TAG inh 7.9 and hiPSC survival -1.5.
Cc1ccccc1NC(=O)CSc1nc(Nc2ccccc2)nc(N2CCOCC2)n1 was read as H9c2 TAG inh 53.7*, hiPSC survival -0.5, beta cell repl -1.9 and H9c2 TAG conf 46.1*.
For C1=C(c2ccccc2)Nc2ncnn2C1c1ccccc1 (stereo unspecified) the results were H9c2 TAG inh -14.0, hiPSC survival -0.3 and beta cell repl 6.4.
Cc1ccc(C)c(OCCN2C(=O)NC3(CCc4ccccc4C3)C2=O)c1 (stereo unspecified) was read as H9c2 TAG inh -14.8, hiPSC survival -1.4 and beta cell repl 0.0.
Screening CCCC[C@H](CN[C@@H](CNC)[C@H](C)CC)NCCC12CCC(CC1)C2 returned H9c2 TAG inh 50.8*, hiPSC survival -7.3, beta cell repl -7.8 and H9c2 TAG conf 70.3*.
